Experimental data as given in PubChem BioAssay (NCI).
The panel holds about 79,000 compounds, 15% with a hit somewhere; the sample as a whole holds those more often. Active and inactive are the calls of the source. No stated cut-off is given here; in the data, active means growth inhibition above about 70%; inactive means the rest.

Columns and labels:
[1] = NCI Yeast Anticancer Drug Screen. Data for the rad52 strain (AID 147);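 further: 0% = growth of vehicle-treated control cultures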; details: S. cerevisiae rad52 mutant growth inhibition, stronger effect = higher value
In short: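 Inhibition of yeast growth, referenced to vehicle controls, was the measured output for a strain with defective DNA damage repair.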

[2] = NCI Yeast Anticancer Drug Screen. Data for the rad50EPP+ strain (AID 151);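 further: 0% = growth of vehicle-treated control cultures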; details: S. cerevisiae rad50 mutant strain, stronger effect = higher value
In short: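 Genetically defined yeast (rad50EPP+, DNA damage repair alteration) is grown with compound, and inhibition of growth is expressed relative to vehicle-treated controls.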

[3] = NCI Yeast Anticancer Drug Screen. Data for the mgt1 strain (AID 153); details: S. cerevisiae mgt1 mutant growth inhibition, stronger effect = higher value
In short: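 In the mgt1 strain, test compounds were added and growth inhibition was determined relative to vehicle-treated controls.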

[4] = NCI Yeast Anticancer Drug Screen. Data for the rad50 strain (AID 155);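 further: 0% = growth of vehicle-only cultures of the same strain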; details: S. cerevisiae rad50 strain growth inhibition, stronger effect = higher value
In short: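 Growth of the mutant yeast was measured after compound exposure and referenced to vehicle-treated cultures.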

[5] = NCI Yeast Anticancer Drug Screen. Data for the mec2-1 strain (AID 157); details: S. cerevisiae mec2-1 strain, stronger effect = higher value
In short: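 Each compound was tested on mec2-1 yeast, a strain altered in DNA damage repair or cell cycle control. Growth inhibition is reported relative to vehicle.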

[6] = NCI Yeast Anticancer Drug Screen. Data for the rad14 strain (AID 159);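 further: 0% = growth of vehicle-treated control cultures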; details: S. cerevisiae rad14 strain growth inhibition, stronger effect = higher value
In short: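 Here, inhibition of yeast growth was measured after compound exposure, using a strain with a genetic defect in DNA damage repair and vehicle-treated cultures as the reference.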

[7] = NCI Yeast Anticancer Drug Screen. Data for the sgs1 mgt1 strain (AID 161);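 further: 0% = growth of cultures given vehicle only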; details: S. cerevisiae sgs1 mgt1 strain, stronger effect = higher value
In short: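 Genetically altered yeast, compound exposure, growth inhibition relative to vehicle.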

[8] = NCI Yeast Anticancer Drug Screen. Data for the CLN2oe strain (AID 163);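 further: 0% = growth of vehicle-only control cultures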; details: S. cerevisiae CLN2oe strain, stronger effect = higher value
In short: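 First, the altered yeast strain was treated with each compound; second, its growth was measured; finally, inhibition was derived by comparison with vehicle controls.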

[9] = NCI Yeast Anticancer Drug Screen. Data for the cln2 rad14 strain (AID 165);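 further: 0% = growth equal to vehicle treated cultures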; details: S. cerevisiae cln2 rad14 strain, stronger effect = higher value
In short: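 Test compounds were added to cln2 rad14 yeast cultures; inhibition of growth was then determined by comparison with vehicle treatment.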

[10] = NCI Yeast Anticancer Drug Screen. Data for the bub3 strain (AID 167); details: S. cerevisiae bub3 mutant strain, stronger effect = higher value
In short: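 Whole-cell yeast assay. The mutant strain was incubated with compounds, and growth inhibition was determined by comparison with vehicle-treated cells.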

[11] = NCI Yeast Anticancer Drug Screen. Data for the wt2 strain (AID 169);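 further: 0% = growth of vehicle-treated yeast cultures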; details: S. cerevisiae wt2 strain growth inhibition, stronger effect = higher value
In short: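 The panel's yeast strains carry defined changes in DNA repair or cell cycle genes. Each strain is grown with compound, and growth loss is scored relative to vehicle.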

[12] = NCI Yeast Anticancer Drug Screen. Data for the mlh1 strain (AID 171);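 further: 0% = growth of vehicle-treated control cultures of the same strain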; details: S. cerevisiae mlh1 strain growth inhibition, stronger effect = higher value
In short: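 Inhibition values reflect reduced yeast growth in the presence of compound, referenced to vehicle controls, using a strain chosen for its alteration in DNA repair or cell cycle control.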

[13] = NCI Yeast Anticancer Drug Screen. Data for the sgs1 strain (AID 173);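 further: 0% = growth of vehicle-only control cultures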; details: S. cerevisiae sgs1 mutant, stronger effect = higher value
In short: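 Vehicle-treated cultures served as reference for growth inhibition of a yeast strain altered in DNA damage repair or cell cycle control after compound exposure.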

[14] = NCI Yeast Anticancer Drug Screen. Data for the mlh1 rad18 strain (AID 175); details: S. cerevisiae mlh1 rad18 strain growth inhibition, stronger effect = higher value
In short: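 Inhibition values reflect reduced growth of mutant yeast versus vehicle-treated controls following compound exposure; the mutations affect DNA damage repair.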

[15] = NCI Yeast Anticancer Drug Screen. Data for the rad18 strain (AID 177); details: S. cerevisiae rad18 mutant growth inhibition, stronger effect = higher value
In short: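 Steps: expose repair-mutant yeast to compound; measure growth; express as inhibition relative to vehicle control.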

[16] = at 5.0 µM (retest, dose inferred, filed as 0.5)
[17] = at 50.0 µM (retest, dose inferred, filed as 5.0)

Measured: growth inhibition

NC1=NS(=O)(=O)N=C(N)C1=Cc1ccc([N+](=O)[O-])o1
active: [1]; at 33.0 µM 82% | [1]; at 100.0 µM 97% | [2]; at 33.0 µM 88% | [2]; at 100.0 µM 97% | [3]; at 100.0 µM 99% | [4]; at 33.0 µM 78% | [4]; [17] 77% | [4]; at 50.0 µM 88% | [4]; at 100.0 µM 97% | [5]; at 50.0 µM 93.8% | [5]; at 100.0 µM 98% | [6]; at 100.0 µM 97% | [7]; at 50.0 µM 92.7% | [8]; at 100.0 µM 99% | [9]; at 50.0 µM 74.7% | [10]; at 100.0 µM 98% | [11]; at 100.0 µM 98% | [12]; at 100.0 µM 98% | [13]; at 100.0 µM 98% | [14]; [17] 84% | [14]; at 50.0 µM 88.8% | [15]; at 11.0 µM 71% | [15]; at 33.0 µM 89% | [15]; at 100.0 µM 98%
inactive: [1]; at 1.2 µM -23% | [1]; at 3.7 µM -14% | [1]; at 11.0 µM 20% | [2]; at 1.2 µM 0% | [2]; at 3.7 µM 18% | [2]; at 11.0 µM 64% | [3]; at 1.2 µM 7% | [3]; at 3.7 µM 16% | [3]; at 11.0 µM 12% | [3]; at 33.0 µM 33% | [4]; at 1.2 µM 6% | [4]; at 3.7 µM 21% | [4]; [16] 3% | [4]; at 11.0 µM 42% | [5]; at 1.2 µM -20% | [5]; at 3.7 µM -25% | [5]; [16] -20% | [5]; at 11.0 µM -15% | [5]; at 33.0 µM 10% | [5]; [17] 14% | [6]; at 1.2 µM -7% | [6]; at 3.7 µM -8% | [6]; at 11.0 µM -9% | [6]; at 33.0 µM 1% | [7]; [16] -6% | [7]; [17] 43% | [8]; at 1.2 µM 9% | [8]; at 3.7 µM 0% | [8]; at 11.0 µM -11% | [8]; at 33.0 µM 13% | [9]; [16] -16% | [9]; [17] 25% | [10]; at 1.2 µM 8% | [10]; at 3.7 µM -11% | [10]; [16] 5% | [10]; at 11.0 µM -22% | [10]; at 33.0 µM -27% | [10]; [17] 47% | [10]; at 50.0 µM 68.5% | [11]; at 1.2 µM -41% | [11]; at 3.7 µM -34% | [11]; at 11.0 µM -22% | [11]; at 33.0 µM -6% | [12]; at 1.2 µM -7% | [12]; at 3.7 µM -6% | [12]; at 11.0 µM 2% | [12]; at 33.0 µM 33% | [13]; at 1.2 µM -15% | [13]; at 3.7 µM -10% | [13]; at 11.0 µM 18% | [13]; at 33.0 µM 45% | [14]; [16] 3% | [15]; at 1.2 µM 11% | [15]; at 3.7 µM 17%

O=C1C=CC(=Nc2ccc3c(c2)Cc2cc(NC(=O)C(F)(F)F)ccc2-3)O1
inactive: [1]; at 1.2 µM 4% | [1]; at 3.7 µM 8% | [1]; at 11.0 µM 21% | [1]; at 33.0 µM 33% | [2]; at 1.2 µM 8% | [2]; at 3.7 µM 40% | [3]; at 1.2 µM 1% | [3]; at 3.7 µM 5% | [3]; at 11.0 µM 12% | [3]; at 33.0 µM 36% | [4]; at 1.2 µM 2% | [4]; at 3.7 µM 7% | [4]; [16] 44% | [4]; at 11.0 µM 20% | [4]; at 33.0 µM 55% | [5]; at 1.2 µM 5% | [5]; at 3.7 µM 14% | [5]; at 11.0 µM 28% | [5]; at 33.0 µM 48% | [6]; at 1.2 µM 6% | [6]; at 3.7 µM 15% | [6]; at 11.0 µM 32% | [6]; at 33.0 µM 62% | [7]; [16] 51% | [8]; at 1.2 µM -4% | [8]; at 3.7 µM 1% | [8]; at 11.0 µM 10% | [8]; at 33.0 µM 23% | [9]; [16] 7% | [9]; at 50.0 µM 3.55% | [10]; at 1.2 µM -7% | [10]; at 3.7 µM -6% | [10]; [16] 25% | [10]; at 11.0 µM 0% | [10]; at 33.0 µM 13% | [11]; at 1.2 µM 1% | [11]; at 3.7 µM 3% | [11]; at 11.0 µM 15% | [11]; at 33.0 µM 26% | [12]; at 1.2 µM 3% | [12]; at 3.7 µM 9% | [12]; at 11.0 µM 22% | [12]; at 33.0 µM 39% | [15]; at 1.2 µM 4% | [15]; at 3.7 µM 13% | [15]; at 11.0 µM 32% | [15]; at 33.0 µM 57%
active: [1]; at 100.0 µM 97% | [2]; at 11.0 µM 81% | [2]; at 33.0 µM 91% | [2]; at 100.0 µM 98% | [3]; at 100.0 µM 96% | [4]; [17] 96% | [4]; at 50.0 µM 82.4% | [4]; at 100.0 µM 97% | [5]; [16] 88% | [5]; [17] 95% | [5]; at 50.0 µM 96% | [5]; at 100.0 µM 96% | [6]; at 100.0 µM 98% | [7]; [17] 97% | [7]; at 50.0 µM 98.3% | [8]; at 100.0 µM 96% | [9]; [17] 93% | [10]; [17] 96% | [10]; at 50.0 µM 87.7% | [10]; at 100.0 µM 96% | [11]; at 100.0 µM 98% | [12]; at 100.0 µM 98% | [14]; [16] 79% | [14]; [17] 94% | [14]; at 50.0 µM 98.3% | [15]; at 100.0 µM 96%
